Sm TGR block – qHTS Assay for the Inhibitors of Schistosoma Mansoni Peroxiredoxins. purified TGR, DTNB reduction, TNB absorbance 405 nm. Potency, µM (highest dose often 114 µM), for the others: at the top dose activity change, negative = inhibition, most hits filed as inhibitors. 3% of 360,000 active. AID 485364, 2010; note: % is set by controls: 0 for no effect and ±100 for the full control effect; nearly all actives have a fitted effect of over 60% in size
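TGR 20 nM + NADPH 100 uM (dispensed conc.), cpd preinc 15 min RT; start with NADPH (500 uM addition) then DTNB (15 mM addition). Kinetic TNB absorbance, 405 nm filter. Four-parameter Hill fit across titration.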
SARS PLpro yeast – qHTS of Yeast-based Assay for SARS-CoV PLP; 0.19% of 330,000 active; S. cerevisiae expressing SARS-CoV PLpro, growth rescue; Potency, µM (top dose mostly 32.9 µM), inactives show at the top dose activity, positive = growth rescue, actives largely listed as activators; calls by dose curve; note: 0% is about no effect; nearly all actives have a fitted effect of over 55% in size
AmpC detergent – qHTS Inhibitors of AmpC Beta-Lactamase (assay with detergent); P00811; AmpC hydrolysis of nitrocefin, absorbance 480 nm, 0.01% Triton; Potency, µM (series often up to 114 µM), without a hit: at the top dose activity change, negative = inhibition, actives largely listed as inhibitors; 0.041% of 370,000 active; AID 485294, 2010;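 note: 0% = no-compound wells and -100% = no-enzyme wells; nearly all actives have a fitted effect of over 25% in size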
Target sequence (P00811 whole entry, looked up): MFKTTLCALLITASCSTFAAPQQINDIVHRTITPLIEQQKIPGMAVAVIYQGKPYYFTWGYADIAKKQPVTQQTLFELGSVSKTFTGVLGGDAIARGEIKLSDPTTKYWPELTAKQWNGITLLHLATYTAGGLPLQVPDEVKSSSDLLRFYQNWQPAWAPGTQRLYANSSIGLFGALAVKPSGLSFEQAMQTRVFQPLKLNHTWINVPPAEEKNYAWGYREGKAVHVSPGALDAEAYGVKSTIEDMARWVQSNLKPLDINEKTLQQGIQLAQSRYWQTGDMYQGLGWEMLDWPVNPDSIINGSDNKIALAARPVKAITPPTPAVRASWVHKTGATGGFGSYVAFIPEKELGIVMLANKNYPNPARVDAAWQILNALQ
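AmpC (5.3 nM in the dispensed reagent) in 20 mM phosphate pH 7.0 with 0.01% (detergent screen) or 0.0001% Triton X-100 was preincubated with compounds for 15 min at room temperature. Nitrocefin was then added from an 800 uM solution, and hydrolysis was followed at 480 nm.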
AmpC no deterg – qHTS Inhibitors of AmpC Beta-Lactamase (assay without detergent); AmpC nitrocefin hydrolysis, absorbance 480 nm, 0.0001% Triton; P00811; Potency, µM (highest dose often 57.1 µM), inactives show top-dose activity change, negative = inhibition, most hits filed as inhibitors; 0.52% of 330,000 active;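 note: plate controls were no compound for no effect and no enzyme for full effect; nearly all actives have a fitted effect of over 20% in size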
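AmpC (5.3 nM in the dispensed reagent) in 20 mM phosphate pH 7.0 with 0.01% (detergent screen) or 0.0001% Triton X-100 was preincubated with compounds for 15 min at room temperature. Nitrocefin was then added from an 800 uM solution, and hydrolysis was followed at 480 nm.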
Pf growth 48h – Primary qHTS for delayed death inhibitors of the malarial parasite plastid, 48 hour incubation; AID 504832, 2011; Potency, µM (top dose mostly 28.7 µM), for the others: top-dose activity change, negative = inhibition, actives largely listed as inhibitors; P. falciparum luciferase growth in erythrocytes, 48 h; 5.9% of 310,000 active; note: % is set by controls: 0 for no effect and ±100 for the full control effect
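In quantitative HTS format, infected erythrocytes bearing luciferase-reporter parasites were treated for a single generation at 37 C. Luminescence after adding detection reagent served as the growth measure.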
Pf growth 96h – Primary qHTS for delayed death inhibitors of the malarial parasite plastid, 96 hour incubation. 6.9% of 320,000 active. Potency, µM (doses to about 28.7 µM), for inactives: at the highest dose activity change, negative = inhibition, hits mostly inhibitors. P. falciparum luciferase reporter growth, 96 h; note: % is set by controls: 0 for no effect and ±100 for the full control effect
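Luminescence readout: decreased luciferase signal marks inhibited growth of reporter-expressing P. falciparum in infected red cells (2% hematocrit, 0.05% parasitemia final), exposed to compound two generations (96 h, 37 C, 5% CO2).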
Numbers without * were called inactive. Compounds with a hit are over-represented: about 12% of the library has one in this group of screens. Unless noted, calls come from the whole dose curve; as a rule, active = well fitted curve in the direction sought with a large enough effect; inconclusive = small, poorly fitted or top-dose-only effect, or another doubt; inactive = no such curve, though single readings can be large; an effect the other way counts as inactive or inconclusive. Potency is the fitted concentration of half-maximal effect.

What do the screens show for `COc1ccc(-n2ncc3c(NC4CCCC4)ncnc32)cc1`?
Sm TGR block: -2.3%; AmpC detergent: 2.3%

Results for NC1=NC(=O)/C(=C/c2ccccc2OS(=O)(=O)c2ccc3ccccc3c2)S1 ?
Sm TGR block: -13.9%; SARS PLpro yeast: -14.6%; AmpC detergent: inconclusive; AmpC no deterg: -19.9%; Pf growth 48h: 0.3%; Pf growth 96h: inconclusive

Results for O=C(NC1CCCC1)c1cccc2c1C(=O)c1ccc(/C=C/c3ccccc3)cc1S2(=O)=O ?
Sm TGR block: inconclusive; SARS PLpro yeast: -9.9%; AmpC detergent: 5.0%; AmpC no deterg: -23.6%; Pf growth 48h: inconclusive; Pf growth 96h: 1.85µM*

What do the screens show for `CCOc1cc(/C=C2\CN(CC)C/C(=C\c3ccc(O)c(OCC)c3)C2=O)ccc1O`?
Sm TGR block: 39.8µM*; SARS PLpro yeast: -3.2%; AmpC detergent: inconclusive; AmpC no deterg: -2.0%; Pf growth 48h: 2.08µM*; Pf growth 96h: 2.08µM*

How did CCCCNC(=S)N1CCN(C(c2ccccc2)c2ccccc2)CC1 do in these assays?
Sm TGR block: -1.5%; SARS PLpro yeast: 2.5%; AmpC detergent: inconclusive; AmpC no deterg: 1.0%; Pf growth 48h: 10.4µM*; Pf growth 96h: 16.6%

What do the screens show for `O=C(COc1ccccc1F)Nc1cc(S(=O)(=O)N2CCOCC2)ccc1N1CCOCC1`?
Sm TGR block: 12.2%; SARS PLpro yeast: 0.4%; AmpC detergent: -8.8%; AmpC no deterg: 122.9%; Pf growth 48h: 11.7µM*; Pf growth 96h: inconclusive

What do the screens show for `C[C@@H]1CN(C(=O)c2nc3ccc(Cl)cn3c2CNCC[C@@H]2C[C@@H]3C=C[C@H]2C3)C[C@H](C)O1`?
Sm TGR block: -6.6%; SARS PLpro yeast: 0.9%; AmpC detergent: -3.2%; AmpC no deterg: 50.4%; Pf growth 48h: 8.28µM*; Pf growth 96h: inconclusive

What do the screens show for `CC(=O)c1cnc(N(C)C)s1`?
Sm TGR block: -4.6%; SARS PLpro yeast: 0.6%; AmpC detergent: -4.3%; AmpC no deterg: -13.0%; Pf growth 48h: 0.8%; Pf growth 96h: 13.1µM*

How did COc1cccc(CNC(=O)c2cc(S(=O)(=O)N3CCCCC3)cn2C)c1 do in these assays?
Sm TGR block: 6.3%; AmpC detergent: 16.7%

What do the screens show for `COc1ccc(NC(=O)CSc2ccc(-c3ccco3)nn2)cc1`?
Sm TGR block: 14.1µM*; SARS PLpro yeast: -8.4%; AmpC detergent: -5.1%; AmpC no deterg: -33.5%; Pf growth 48h: 10.7%; Pf growth 96h: -10.6%

Results for COc1ccccc1NC(=O)CSc1nnc2c3ccccc3n(C(C)C)c2n1 ?
Sm TGR block: 9.8%; AmpC detergent: -10.8%

How did Cc1ccc(C2CC(c3cccs3)=NN2C(=O)CSc2nc(=O)n3cc(C)ccc3n2)cc1 (centres undefined) do in these assays?
Sm TGR block: 3.9%; SARS PLpro yeast: -1.7%; AmpC detergent: 11.4%; AmpC no deterg: 82.3%; Pf growth 48h: inconclusive; Pf growth 96h: 5.22µM*

What do the screens show for `C#CCNC(=O)C1=C[C@H](c2ccc(Br)cc2)[C@@H](CCCO)[C@H](OCC)O1`?
Sm TGR block: -4.5%; SARS PLpro yeast: -1.3%; AmpC detergent: 2.8%; AmpC no deterg: 72.7%; Pf growth 48h: inconclusive; Pf growth 96h: -29.0%

Results for CCOC(=O)[C@H]1[C@H]2COc3ccc(OC)cc3[C@H]2N2C(=O)CNC(=O)[C@@]12C ?
Sm TGR block: -6.9%; SARS PLpro yeast: 3.3%; AmpC detergent: 5.1%; AmpC no deterg: 1.4%; Pf growth 48h: 22.1%; Pf growth 96h: 0.0%

How did N#C/C(=C\c1ccco1)C(=O)Nn1cnnc1 do in these assays?
Sm TGR block: 0.5%; SARS PLpro yeast: -2.8%; AmpC detergent: -7.8%; AmpC no deterg: -9.7%; Pf growth 48h: 5.7%; Pf growth 96h: 8.4%

How did COc1ccc(C(C)N2CC34C=CC(O3)C(C(=O)OCC(C)C)C4C2=O)cc1 (centres undefined) do in these assays?
Sm TGR block: 1.0%; SARS PLpro yeast: 1.7%; AmpC detergent: -12.9%; AmpC no deterg: 27.0%; Pf growth 48h: 9.2%; Pf growth 96h: 14.7µM*

Results for Brc1ccccc1C1=Nn2c(nnc2-c2ccccc2)SC1 ?
Sm TGR block: -1.1%; SARS PLpro yeast: -10.1%; AmpC detergent: -12.4%; AmpC no deterg: -4.4%; Pf growth 48h: inconclusive; Pf growth 96h: 8.28µM*

What do the screens show for `COc1cccc(-c2nnc(SC(C(=O)c3c[nH]c4ccccc34)c3ccccc3)n2C)c1` (centres undefined)?
Sm TGR block: -10.5%; SARS PLpro yeast: 16.5%; AmpC detergent: -3.2%; AmpC no deterg: -20.2%; Pf growth 48h: 13.1µM*; Pf growth 96h: 13.1µM*

What do the screens show for `Cc1ccc(-c2cc(C(=O)Nc3nccs3)c3ccccc3n2)c(C)c1`?
Sm TGR block: -11.3%; SARS PLpro yeast: -23.9%; AmpC detergent: -12.6%; AmpC no deterg: -20.7%; Pf growth 48h: inconclusive; Pf growth 96h: 1.31µM*

What do the screens show for `COc1ccccc1CNC(=O)c1cnc2sc(N3CCCCCC3)nn2c1=O`?
Sm TGR block: -5.4%; AmpC detergent: -1.3%

How did O=[N+]([O-])c1cccc(-c2cc(-c3cc(Br)ccc3O)[nH]n2)c1 do in these assays?
Sm TGR block: -14.2%; SARS PLpro yeast: -23.8%; AmpC detergent: -15.9%; AmpC no deterg: -23.3%; Pf growth 48h: 4.65µM*; Pf growth 96h: 8.28µM*

How did Cc1cc(/C=N/n2cnnc2)c(C)n1-c1ccc2c(c1)OCO2 do in these assays?
Sm TGR block: -8.6%; SARS PLpro yeast: 0.0%; AmpC detergent: -8.5%; AmpC no deterg: -12.4%; Pf growth 48h: 10.6%; Pf growth 96h: 10.4µM*

Results for Cc1ccc(-c2ccc(=O)n(CC(=O)Nc3ccc(C(C)C)cc3)n2)cc1 ?
Sm TGR block: -1.0%; AmpC detergent: 15.2%

Results for COc1cc(/C=C(\NC(C)=O)C(=O)Nc2cccc(O)c2)ccc1OC(C)=O ?
Sm TGR block: 50.1µM*; SARS PLpro yeast: 4.2%; AmpC detergent: -11.3%; AmpC no deterg: -11.3%; Pf growth 48h: 11.9%; Pf growth 96h: inconclusive
